This is an account of results in ChEMBL document CHEMBL3988442, “University of Dundee, Small-Polar-MMV Screening Library” (2021).

Set-up in all cases: scale not given: direction of the effect not stated beside the values
The target of test [1] is Protein translocase subunit SecA (Escherichia coli (strain K12)) (UniProt P10408). Briefly: Assay to Identify E. coli SecA ATPase Inhibitors. The class given is functional. To be noted: 30 µM.
Test [2] concerns the target T1, Ubiquitin-activating enzyme e1, putative (Leishmania donovani (strain BPK282A1)) (UniProt E9BSI1).
T1 sequence (whole entry): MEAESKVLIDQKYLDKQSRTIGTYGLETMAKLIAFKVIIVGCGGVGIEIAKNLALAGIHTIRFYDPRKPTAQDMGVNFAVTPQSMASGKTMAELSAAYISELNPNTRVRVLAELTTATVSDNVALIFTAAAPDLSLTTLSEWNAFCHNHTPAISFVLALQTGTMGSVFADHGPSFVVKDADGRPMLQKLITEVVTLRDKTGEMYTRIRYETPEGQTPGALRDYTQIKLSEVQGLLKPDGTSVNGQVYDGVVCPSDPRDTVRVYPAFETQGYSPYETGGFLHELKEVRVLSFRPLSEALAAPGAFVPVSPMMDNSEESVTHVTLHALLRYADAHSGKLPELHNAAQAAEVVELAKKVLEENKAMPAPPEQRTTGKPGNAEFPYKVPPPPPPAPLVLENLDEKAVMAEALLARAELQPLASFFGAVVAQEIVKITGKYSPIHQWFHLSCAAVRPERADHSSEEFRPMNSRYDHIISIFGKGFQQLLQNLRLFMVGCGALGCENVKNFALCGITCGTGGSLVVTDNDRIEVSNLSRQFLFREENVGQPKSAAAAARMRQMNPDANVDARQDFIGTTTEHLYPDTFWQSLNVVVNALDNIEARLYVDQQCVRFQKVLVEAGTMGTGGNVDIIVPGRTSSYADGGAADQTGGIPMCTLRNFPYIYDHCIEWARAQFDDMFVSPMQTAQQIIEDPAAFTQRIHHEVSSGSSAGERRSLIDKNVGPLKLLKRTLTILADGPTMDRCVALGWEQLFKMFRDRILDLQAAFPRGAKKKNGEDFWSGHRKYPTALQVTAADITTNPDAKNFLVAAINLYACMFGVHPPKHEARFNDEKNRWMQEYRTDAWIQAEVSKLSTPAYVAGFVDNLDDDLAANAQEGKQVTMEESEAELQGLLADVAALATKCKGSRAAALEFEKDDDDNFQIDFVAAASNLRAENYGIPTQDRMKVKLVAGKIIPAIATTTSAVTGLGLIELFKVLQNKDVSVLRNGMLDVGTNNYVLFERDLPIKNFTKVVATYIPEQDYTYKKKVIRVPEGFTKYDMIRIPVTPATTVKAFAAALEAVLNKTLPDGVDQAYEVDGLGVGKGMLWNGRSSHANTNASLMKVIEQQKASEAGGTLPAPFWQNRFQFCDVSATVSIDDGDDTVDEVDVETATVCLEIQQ
Briefly: Leishmania donovani Ubiquitin Activating Enzyme (LdE1). To be noted: 30 µM. In kind it is functional.

The target of test [3] is AMP-activated protein kinase, AMPK (Homo sapiens) (UniProt P54646+O43741+P54619+Q9UGJ0+Q9Y478+Q13131+Q9UGI9). Put plainly: AMP-dependent Kinase enzyme assay. An in vitro enzyme assay that detects ADP turnover that is directly proportional to AMPK activity. This uses naive AMPK that is activated during the assay with MK-8722. In kind it is functional. To be noted: 30 µM.

Test [4] has as its target Sialic acid-binding Ig-like lectin 9 (Homo sapiens) (UniProt Q9Y336). Briefly: Hs-Siglec9 ALPHAscreen SOP 20170721. Conditions: 10 µM.
In a further test the test system is Trypanosoma cruzi. Briefly: Trypanosoma cruzi phosphomannomutase and mannose-1-phosphate guanylyltransferase assay. In kind it is functional. To be noted: 10 µM.
The target in test [5] is T2, Arginase-2, mitochondrial (Homo sapiens) (UniProt P78540).
T2 sequence (whole entry): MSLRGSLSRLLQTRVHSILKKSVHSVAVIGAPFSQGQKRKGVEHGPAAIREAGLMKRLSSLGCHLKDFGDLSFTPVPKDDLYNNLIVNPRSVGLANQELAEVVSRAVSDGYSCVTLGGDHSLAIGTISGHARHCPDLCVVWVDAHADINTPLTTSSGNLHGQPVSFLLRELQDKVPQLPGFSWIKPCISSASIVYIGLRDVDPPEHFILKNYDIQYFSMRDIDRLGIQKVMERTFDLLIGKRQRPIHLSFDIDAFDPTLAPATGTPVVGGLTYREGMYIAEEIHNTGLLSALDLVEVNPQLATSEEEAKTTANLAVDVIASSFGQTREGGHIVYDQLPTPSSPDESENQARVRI
Briefly: in vitro enzyme assay to detect the production of urea directly proportional to the activity of Arginase II. Also: in the data most compounds retested in dose-response had high values. The class given is functional. Conditions: 33.3 µM.

Test [6] deals with T3, Proteasome subunit beta (Trypanosoma cruzi) (UniProt O96673).
T3 sequence (whole entry): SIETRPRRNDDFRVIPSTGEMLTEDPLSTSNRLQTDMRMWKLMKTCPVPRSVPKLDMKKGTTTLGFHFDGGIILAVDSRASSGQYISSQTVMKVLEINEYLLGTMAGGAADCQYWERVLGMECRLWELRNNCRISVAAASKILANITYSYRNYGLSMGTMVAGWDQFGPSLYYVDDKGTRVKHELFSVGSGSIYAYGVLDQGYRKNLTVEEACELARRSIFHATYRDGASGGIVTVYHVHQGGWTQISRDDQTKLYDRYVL
Put plainly: Trypanosoma cruzi proteasome chymotrypsin-like activity (TcProtChymo) assay. Also: in the data most compounds retested in dose-response had high values. In kind it is functional. Conditions: 9.37 µM.

The species named for another test is Homo sapiens. Put plainly: To identify inhibition of the IFN signalling (Jak-Stat) pathway via expression of an eGFP reporter gene under the control of an IFN-stimulated response element (ISRE) containing MxA promoter. The class given is functional. Conditions: 30 µM.
Test [7] addresses T4, Tyrosyl-tRNA synthetase, putative (Trypanosoma cruzi (strain CL Brener)) (UniProt Q4DSP6).
T4 sequence (whole entry): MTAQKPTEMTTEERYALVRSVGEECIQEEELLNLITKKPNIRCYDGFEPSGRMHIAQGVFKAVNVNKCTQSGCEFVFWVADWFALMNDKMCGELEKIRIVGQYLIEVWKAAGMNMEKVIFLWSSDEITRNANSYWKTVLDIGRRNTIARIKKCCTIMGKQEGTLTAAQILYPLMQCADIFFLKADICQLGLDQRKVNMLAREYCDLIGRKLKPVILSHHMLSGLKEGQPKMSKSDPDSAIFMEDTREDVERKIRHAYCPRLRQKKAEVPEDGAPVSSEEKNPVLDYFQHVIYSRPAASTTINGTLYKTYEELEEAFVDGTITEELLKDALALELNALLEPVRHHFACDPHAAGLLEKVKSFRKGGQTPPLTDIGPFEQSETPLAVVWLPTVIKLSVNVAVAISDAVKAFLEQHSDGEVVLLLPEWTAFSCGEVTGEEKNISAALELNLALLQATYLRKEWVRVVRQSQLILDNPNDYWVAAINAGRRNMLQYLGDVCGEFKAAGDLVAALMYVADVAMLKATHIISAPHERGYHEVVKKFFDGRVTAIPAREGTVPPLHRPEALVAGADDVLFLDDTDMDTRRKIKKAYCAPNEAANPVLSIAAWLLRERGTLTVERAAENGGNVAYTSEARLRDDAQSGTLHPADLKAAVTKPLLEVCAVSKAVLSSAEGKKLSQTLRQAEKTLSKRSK
Briefly: Trypanosoma cruzi tyrosyl tRNA synthetase (TcYRS) _High Tyrosine SOP. Also: in the data most compounds retested in dose-response had high values. In kind it is functional. To be noted: 30 µM.

The target of test [8] is T4, Tyrosyl-tRNA synthetase, putative (Trypanosoma cruzi (strain CL Brener)). Briefly: Trypanosoma cruzi tyrosyl tRNA synthetase (TcYRS) SOP. The class given is functional. Conditions: 30 µM.
Test [9] concerns the target Chromo domain-containing protein 1 (Saccharomyces cerevisiae (strain ATCC 204508 / S288c) (Baker's yeast)) (UniProt P32657). Briefly: ScCHD-1 Enzyme Inhibition Assay. Also: in the data most compounds retested in dose-response had high values. The class given is functional. To be noted: 30 µM.

For some of these results: Potency and affinity values are given separately.

Sequence of Sialic acid-binding Ig-like lectin 9 (Homo sapiens) (Q9Y336 whole entry): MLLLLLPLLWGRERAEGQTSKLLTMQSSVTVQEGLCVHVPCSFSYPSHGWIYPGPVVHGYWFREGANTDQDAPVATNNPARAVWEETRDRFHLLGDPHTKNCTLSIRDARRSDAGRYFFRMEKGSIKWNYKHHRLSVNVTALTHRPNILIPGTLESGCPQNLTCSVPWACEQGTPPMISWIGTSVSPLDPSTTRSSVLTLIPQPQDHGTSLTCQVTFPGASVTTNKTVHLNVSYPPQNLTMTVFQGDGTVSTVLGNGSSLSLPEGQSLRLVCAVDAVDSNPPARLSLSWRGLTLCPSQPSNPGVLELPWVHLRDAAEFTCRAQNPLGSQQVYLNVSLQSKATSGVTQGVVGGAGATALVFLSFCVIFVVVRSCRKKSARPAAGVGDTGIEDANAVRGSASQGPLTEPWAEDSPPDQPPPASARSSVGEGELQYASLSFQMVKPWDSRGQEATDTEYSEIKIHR
Sequence of Protein translocase subunit SecA (Escherichia coli (strain K12)) (P10408 whole entry): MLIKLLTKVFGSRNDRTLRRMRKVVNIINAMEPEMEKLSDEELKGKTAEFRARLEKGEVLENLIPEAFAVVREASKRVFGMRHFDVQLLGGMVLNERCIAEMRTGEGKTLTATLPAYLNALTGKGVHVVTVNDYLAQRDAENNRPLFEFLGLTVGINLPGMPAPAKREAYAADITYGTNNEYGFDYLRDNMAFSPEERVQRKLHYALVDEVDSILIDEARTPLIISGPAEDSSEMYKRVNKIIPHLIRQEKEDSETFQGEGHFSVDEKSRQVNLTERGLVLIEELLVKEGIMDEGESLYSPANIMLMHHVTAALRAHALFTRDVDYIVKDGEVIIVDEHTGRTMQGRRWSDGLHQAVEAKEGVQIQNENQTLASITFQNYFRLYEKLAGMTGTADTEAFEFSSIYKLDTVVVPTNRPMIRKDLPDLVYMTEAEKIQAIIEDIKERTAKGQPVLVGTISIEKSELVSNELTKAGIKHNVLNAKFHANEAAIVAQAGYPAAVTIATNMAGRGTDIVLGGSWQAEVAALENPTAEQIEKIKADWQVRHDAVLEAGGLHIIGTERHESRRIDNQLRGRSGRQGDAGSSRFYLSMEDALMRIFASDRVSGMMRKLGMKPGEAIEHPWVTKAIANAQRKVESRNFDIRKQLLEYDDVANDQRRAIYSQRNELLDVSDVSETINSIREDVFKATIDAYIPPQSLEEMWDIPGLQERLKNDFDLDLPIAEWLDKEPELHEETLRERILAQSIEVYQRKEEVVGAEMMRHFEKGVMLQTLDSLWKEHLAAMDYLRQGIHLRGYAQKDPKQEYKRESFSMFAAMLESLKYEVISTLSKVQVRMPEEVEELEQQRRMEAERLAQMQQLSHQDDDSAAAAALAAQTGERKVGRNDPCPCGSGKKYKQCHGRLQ
Sequence of Chromo domain-containing protein 1 (Saccharomyces cerevisiae (strain ATCC 204508 / S288c) (Baker's yeast)) (P32657 whole entry, the tested form may be a part): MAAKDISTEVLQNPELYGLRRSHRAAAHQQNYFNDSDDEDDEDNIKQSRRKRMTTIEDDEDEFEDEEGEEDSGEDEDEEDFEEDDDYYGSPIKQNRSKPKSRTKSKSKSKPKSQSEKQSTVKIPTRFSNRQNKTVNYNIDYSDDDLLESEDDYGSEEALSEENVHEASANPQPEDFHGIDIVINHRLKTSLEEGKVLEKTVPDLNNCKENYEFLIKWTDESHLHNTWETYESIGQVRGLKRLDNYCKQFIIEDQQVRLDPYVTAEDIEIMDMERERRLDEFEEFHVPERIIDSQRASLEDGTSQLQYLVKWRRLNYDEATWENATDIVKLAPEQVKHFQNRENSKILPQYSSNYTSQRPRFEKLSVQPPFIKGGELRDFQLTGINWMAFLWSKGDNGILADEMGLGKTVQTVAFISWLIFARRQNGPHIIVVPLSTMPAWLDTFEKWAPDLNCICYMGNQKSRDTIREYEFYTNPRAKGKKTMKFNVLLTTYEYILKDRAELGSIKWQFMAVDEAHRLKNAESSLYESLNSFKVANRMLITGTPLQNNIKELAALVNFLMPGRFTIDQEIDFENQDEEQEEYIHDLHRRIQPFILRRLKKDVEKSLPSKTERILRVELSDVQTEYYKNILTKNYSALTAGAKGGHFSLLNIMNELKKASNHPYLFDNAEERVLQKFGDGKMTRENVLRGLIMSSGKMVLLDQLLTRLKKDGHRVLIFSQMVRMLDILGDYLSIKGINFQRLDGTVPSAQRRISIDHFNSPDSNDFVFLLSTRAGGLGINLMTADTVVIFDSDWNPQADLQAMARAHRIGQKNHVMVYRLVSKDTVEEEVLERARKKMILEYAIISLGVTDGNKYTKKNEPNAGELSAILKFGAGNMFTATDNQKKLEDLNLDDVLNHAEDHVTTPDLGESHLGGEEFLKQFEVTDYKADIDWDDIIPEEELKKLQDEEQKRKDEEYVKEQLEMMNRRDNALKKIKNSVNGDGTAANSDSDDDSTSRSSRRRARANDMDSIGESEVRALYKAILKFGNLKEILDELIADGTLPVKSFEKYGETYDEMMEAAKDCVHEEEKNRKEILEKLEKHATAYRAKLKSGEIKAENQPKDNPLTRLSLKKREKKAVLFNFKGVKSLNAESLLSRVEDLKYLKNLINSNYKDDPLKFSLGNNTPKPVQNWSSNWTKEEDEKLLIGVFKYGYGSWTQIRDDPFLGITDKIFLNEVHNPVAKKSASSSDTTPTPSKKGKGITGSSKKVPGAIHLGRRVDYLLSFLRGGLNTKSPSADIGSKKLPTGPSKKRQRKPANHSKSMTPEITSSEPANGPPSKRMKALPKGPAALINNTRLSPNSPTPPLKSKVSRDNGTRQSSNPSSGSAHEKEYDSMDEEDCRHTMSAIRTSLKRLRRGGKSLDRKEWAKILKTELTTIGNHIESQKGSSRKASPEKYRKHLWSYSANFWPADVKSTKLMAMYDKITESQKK

`CCCc1nc(C(C)(C)NC(=O)C2CC(=O)N(CC3CC3)C2)no1` (stereo unspecified): the Percent Effect in test [1] was -3.09%; in test [2] it was 10.8%; in [3], -4.68%; in test [4] it was -4.84%; with Trypanosoma cruzi, -6.78%; in [5], 2.4%. In addition, the Percent Effect in [6] is -5.75%; in the test listed under Homo sapiens, 14.8%; in [7], 2.97%; in test [8], 11%; in test [9], 5.6%.
Turning to `CC(=O)N1CCCN(C(=O)NCCc2cc(Cl)cc(Cl)c2)CC1`, the Percent Effect in test [1] was -3.3%; in test [2], -8.86%; in test [3], 10.6%; in test [4], 0.0308%; in the test on Trypanosoma cruzi, -2.77%; in [5] it was 7.1%. Moreover, the Percent Effect was 1.54% in test [6]; 13.1% in the test filed under Homo sapiens; 0% in test [7]; 2.53% in test [8]; -17.6% in test [9].
`Cc1cc(C(=O)N2CCCC2c2nnc3n2CCCCC3)no1` (stereo unspecified): the Percent Effect in test [1] was -2.02%; in test [2], 6.94%; in test [3] it was -6.41%; in test [4], -2.93%; with Trypanosoma cruzi, 0.291%; in test [5], 2.21%. The Percent Effect is 21.1% in test [6]; -18.8% in the test listed under Homo sapiens; 6.32% in test [7]; 12.8% in test [8]; -5.42% in test [9].
For `O=C1COc2cc(C(=O)NS(=O)(=O)c3ccccc3F)ccc2N1`, the Percent Effect in test [1] was -1.86%; in test [2], 2.63%; in test [3], 3.61%; in [4], -9.82%; in the test with Trypanosoma cruzi, -3.46%; in test [5] it was -3.6%. In addition, the Percent Effect in test [6] was 5.16%; in the test filed under Homo sapiens, -3.9%; in test [7] it was -4.43%; in [8], -11.1%; in [9], 2.83%.
In the case of `Cc1cc(=O)n2ncnc2n1CC(O)c1ccccc1Cl` (stereo unspecified), the Percent Effect in test [1] is -0.278%; in test [2], 7.89%; in test [3], 6.81%; in [4] it was -5.31%; in the test with Trypanosoma cruzi, -6.52%; in test [5] it was -8.28%. Besides, the Percent Effect in test [6] is 18.1%; in the test listed under Homo sapiens it was -6.46%; in test [7] it was 3.19%; in test [8] it was 7.79%; in test [9], -2.48%.
In the case of `COc1ccc2c(c1)C1(CCN(Cc3ccncc3)CC1)N(C)CC2`, the Percent Effect is -3.01% in [1]; 7.79% in test [2]; 2.38% in test [3]; 7.8% in test [4]; -3.06% in the test on Trypanosoma cruzi; 0.645% in test [5]. In addition, the Percent Effect in test [6] was 14.4%; in the test listed under Homo sapiens, -6.76%; in test [7], 0%; in [8], 3.85%; in test [9] it was -8.34%.
`O=C(NCc1ccccn1)[C@@H]1CCO[C@@H]2CCN(Cc3ccoc3)C[C@H]21`: the Percent Effect is -4.59% in test [1]; 8.11% in test [2]; 7.22% in [3]; -2.83% in test [4]; -3.03% in the test with Trypanosoma cruzi; 0.955% in test [5]. The Percent Effect in test [6] is 17.5%; in the test filed under Homo sapiens it was 3.21%; in test [7], 4.32%; in [8] it was 15.4%; in [9], -2.07%.
As to `CCc1nc(NS(=O)(=O)c2ccc(F)cc2C)no1`, the Percent Effect was -4.36% in test [1]; -2.67% in test [2]; -5.09% in test [3]; 21.3% in test [4]; 8.67% in the test with Trypanosoma cruzi; -0.521% in [5]. The Percent Effect was -0.872% in test [6]; 15.9% in the test listed under Homo sapiens; 0.546% in test [7]; 6.17% in [8]; -1.94% in test [9].
As for `NC(=O)COc1cccc(C(=O)N2CCCC(n3cccn3)C2)c1` (stereo unspecified), the Percent Effect in test [1] is -3.05%; in test [2], 13.5%; in test [3], -1.18%; in test [4], 4.63%; with Trypanosoma cruzi, 8.45%; in [5], 1.29%. The Percent Effect in test [6] is 16%; in the test filed under Homo sapiens, 4.13%; in [7] it was 4.95%; in test [8], 28.1%; in test [9], -6.2%.
As for `CC(NC(=O)NCCCN(C)S(C)(=O)=O)c1cccc(Cl)c1` (stereo unspecified), the Percent Effect is 1.78% in test [1]; 6.33% in [2]; 0.875% in test [3]; -4.21% in [4]; -2.97% in the test on Trypanosoma cruzi; 0.215% in [5]. For the same compound, the Percent Effect in test [6] was 11.8%; in the test filed under Homo sapiens, 13.8%; in test [7] it was 9.38%; in test [8], 7.59%; in test [9], 0.197%.
For the compound `O=C(Cc1ccc(O)c(Cl)c1)N1CCCCC1CCn1cccn1` (stereo unspecified), the Percent Effect is -3.9% in test [1]; 13.5% in test [2]; 1.21% in [3]; 26.9% in test [4]; 3.09% in the test with Trypanosoma cruzi; 0.476% in [5]. Further, the Percent Effect in [6] is 10.9%; in the test listed under Homo sapiens, 0.632%; in test [7] it was 3.7%; in test [8] it was 19.5%; in test [9], -5.17%.
